The values below come from PubChem BioAssay (EPA / NIEHS).

Usually AC50 stands for the midpoint of the concentration-response curve, whichever way the signal moves.

Active and inactive are the calls of the source. How the source made its calls: active means hit-call score of the fitted dose curve at least 0.9, where 1 is the maximum; inactive means score below 0.9.

Read-out in the experiment: Interleukin-6 (IL6), IL6 (gene 3569)
Kind of experiment: BSK_CASM3C_IL6: BioMAP Diversity Plus: CASM3C Assay for Interleukin-6 (IL6) Biomarker Activity for (AID 2283040). The settings on record: primary human coronary artery smooth muscle cells; actives raise or lower the signal.
With `Clc1nc(Cl)c(Cl)c(Cl)c1Cl`, the outcome was inactive.
On the same count and under the same terms, with `CC[C@H]1OC(=O)[C@H](C)[C@@H](O[C@H]2C[C@@](C)(OC)[C@@H](O)[C@H](C)O2)[C@H](C)[C@@H](O[C@@H]2O[C@H](C)C[C@H](N(C)C)[C@H]2O)[C@](C)(O)C[C@@H](C)C(=O)[C@H](C)[C@@H](O)[C@]1(C)O` the entry was “inactive”.
In the case of `CCOc1cccc(-n2cc(C(=O)N3CCN(c4cc(C(=O)O)c5ccccc5c4)CC3)nc2-c2ccc(C)cc2)c1`, the AC50 is 30.3 µM (active).
For the compound `CC(C)CCCCCCOC(=O)c1ccc(C(=O)OCCCCCCC(C)C)c(C(=O)OCCCCCCC(C)C)c1`, the outcome was inactive.
Still for that read-out and setting: under `Cc1[nH]cnc1C[C@H]1CCc2c(C)c3ccccc3n2C1=O` stands “inactive”; under `Oc1ccc2c(c1)-c1ccccc1C2`, “inactive”.
The same measure, in the same setting: with `CCCN(C1CCN(C(=O)C2CCNCC2)CC1)[C@@H]1CCc2ccc(OC)cc2C1` the entry was “inactive”; with `COC(=O)c1ccccc1O`, “inactive”.
Same read-out and setting: with `COCCOCCOCCOC` the entry was “inactive”; with `O=c1[nH]c2ccc(S(=O)CCN3CCC(Cc4ccc(F)cc4)CC3)cc2o1` (stereo not drawn), “inactive”; with `O=C(O)CC(O)C(=O)O` (stereo not drawn), “inactive”.
Regarding `CC(C)CC(C)(O)C#CC(C)(O)CC(C)C` (stereo not drawn), the outcome was inactive.
On the same count and under the same terms, with `CC/C(=C\C(=N/O)C(N)=O)C(C)[N+](=O)[O-]` (stereo not drawn) the entry was “inactive”.
The same measure, in the same setting: with `COCCOc1cc2cc(C(=O)NC3CCN(C(C)C)CC3)n(CC(=O)Nc3ccc(Cl)cn3)c2cn1` the entry was “inactive”; with `COC(=O)CC(=O)OC`, “inactive”; with `C1N2CN3CN1CN(C2)C3`, “inactive”.
As for `CNCc1ccc(NC(=O)c2c[nH]c3c2C(=O)CCC3)cc1`, the outcome was inactive.
Turning to `CC(=O)OC[C@H]1O[C@@](COC(C)=O)(O[C@H]2O[C@H](COC(C)=O)[C@@H](OC(C)=O)[C@H](OC(C)=O)[C@H]2OC(C)=O)[C@@H](OC(C)=O)[C@@H]1OC(C)=O`, the outcome was inactive.
